High-throughput results as filed in PubChem BioAssay.
USP1-UAF1 inh – USP1/UAF1 (human) deubiquitinase inhibition. O94782. recombinant USP1/UAF1, Ub-Rhodamine cleavage fluorescence. Potency, µM (series often up to 57.1 µM), inactives show top-dose activity change, negative = inhibition, usual class: inhibitors. hit rate 0.23% among 390,000. AID 743255; active = well fitted inhibition curve with a large enough effect; inconclusive = small, poorly fitted or top-dose-only effect; inactive = no such curve, though single readings can be large or run the other way; note: potency is the fitted concentration of half-maximal effect; % is set by controls: 0 for no effect and ±100 for the full control effect; nearly all actives have a fitted effect of over 60% in size
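In this screen, compounds sit with the deubiquitinase complex (1nM) for 15 min at room temperature before Ub-Rho is added at 150nM final. Fluorescence rise is then followed for 6 reads every 60 seconds.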
TRHR PAM – allosterically enhances the human TRH receptor; hit rate 0.66% among 360,000; enhancement, % at 2 µM; TRHR cells, fluo-8 calcium fluorescence, EC20 TRH enhancement; P34981; in the data active = enhancement above about 30%; note: 0% is about no effect
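TRHR-expressing cells loaded with fluo-8 calcium dye were read kinetically (ex 480/em 530) during compound addition, then stimulated with an EC20 of TRH (10 nM final). Enhancement of the Gq-mediated intracellular calcium response was scored.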
D1 potentiator – human D1 dopamine receptor positive modulation | P21728 | HEK293 TREx D1 cells, calcium flux, dopamine EC20 potentiation | potentiation, % at 10 µM | hit rate 0.036% among 360,000 | AID 504651; in the data active = potentiation above about 30%; note: 0% is about no effect
Target sequence (P21728 whole entry, looked up): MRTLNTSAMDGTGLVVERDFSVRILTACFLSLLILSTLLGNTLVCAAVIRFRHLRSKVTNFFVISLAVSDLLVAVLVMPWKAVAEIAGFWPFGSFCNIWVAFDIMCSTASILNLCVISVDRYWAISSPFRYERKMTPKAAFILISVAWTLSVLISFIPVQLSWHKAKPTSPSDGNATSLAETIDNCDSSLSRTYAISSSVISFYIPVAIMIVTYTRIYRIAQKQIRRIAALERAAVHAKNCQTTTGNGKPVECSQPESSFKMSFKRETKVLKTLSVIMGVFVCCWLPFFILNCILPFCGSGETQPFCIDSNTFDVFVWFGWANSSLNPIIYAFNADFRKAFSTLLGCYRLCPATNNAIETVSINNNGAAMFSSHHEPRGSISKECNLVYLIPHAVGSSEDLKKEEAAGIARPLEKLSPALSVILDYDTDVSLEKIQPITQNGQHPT
D1 ag – human D1 receptor agonism; P21728; HEK293 T-REx D1 cells, calcium flux, agonist mode; activation, % at 2 µM; hit rate 1% among 360,000; AID 504660; note: 0% is about no effect
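Tetracycline-induced HEK293 TREx D1 cells, force-coupled to calcium signalling, were dye-loaded with a no-wash calcium kit. Compound was pin-added after a 10 s baseline. Fluorescence was read kinetically at 1 cycle/s for 180 s, with calcium rises flagged as agonism.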
TRHR agonist – TRH receptor (human) agonism. P34981. TRHR cells, calcium flux fluo-8, FDSS agonist mode. activation, % at 2 µM. hit rate 0.18% among 360,000; note: 0% is about no effect
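Agonist-mode FDSS calcium read (Ex 480/Em 530, 1 s cycles) in 1536-well TRHR cells with fluo-8 dye, after 10-cycle baseline and 23 nL compound addition; TRH at EC20 (10 nM final) added afterwards for the enhancer phase.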
D1 antagonist – human D1 dopamine receptor antagonism. HEK293 TREx D1 cells, calcium flux, dopamine EC80; hits give low values. activity change, negative = inhibition, % at 10 µM. hit rate 3.2% among 360,000. AID 504652; in the data active = activity change below about -30%; note: % is set by controls: 0 for no effect and ±100 for the full control effect
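Inducible Hek293 Trex D1 cells (tetracycline, overnight, 30 C). Calcium dye 30–90 min RT. Antagonist mode: EC80 dopamine added after 180 s compound read.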
An asterisk follows results filed as active; ? = inconclusive; . = no result given; ! = not confirmed by another sample. Hits are enriched below; roughly 4.4% of the tested compounds scored in any of these assays. Cut-off read from the data, not from the text of the source, unless noted: active = activation above about 30%; inactive = the rest.

SMILES | USP1-UAF1 inh | TRHR PAM | D1 potentiator | D1 ag | TRHR agonist | D1 antagonist
COc1ccc(-c2cc3ccc(OC(C)C(=O)O)cc3oc2=O)cc1 (configuration not stated) | -21% | 5 | -6 | 4 | 1 | -30*
CCCCCCCCCCCCOC(=O)C[N+](C)(C)C | ? | -8 | 5 | 44* | 0 | -35*
CCCn1c(=O)c2sccc2n2c(CCCC(=O)NCc3cccnc3)nnc12 | -29% | -8 | 1 | 1 | 1 | -15
COc1cccc(OCc2cc(C(=O)N3CCC(c4ccncc4)CC3)no2)c1 | -13% | 1 | -11 | 14 | 0 | -36*
COC(=O)CCC(C)N1CCC(Oc2ccc(C(=O)N3CCCC3)cc2)CC1 (configuration not stated) | -10% | 2 | -4 | 0 | 1 | -30*
O=C(Nc1ccc(Br)cc1)N1CCCCCC1 | -10% | -8 | -7 | 0 | 0 | -50*
Cc1ccc2c(n1)sc1c(-c3ccc(Br)cc3)c(C#N)c(N)nc12 | -16% | 0 | -10 | 2 | 0 | -31*
Cc1ccc(/C=N/Nc2cc(C)nc(NCc3ccccc3)n2)cc1 | -18% | -10 | -6 | 2 | 0 | -10
Cc1ccc(NCc2ccc(O)c3ncccc23)cc1C | -21% | -3 | -4 | 3 | 0 | -13
CCn1cc(/C=C(\NC(=O)c2ccccc2F)C(=O)N2CCOCC2)c2ccccc21 | -11% | -4 | -7 | 0 | 0 | -34*
CN1CCN(c2oc(COc3ccc(-c4ccccc4)cc3)nc2C#N)CC1 | -17% | 4 | -10 | 21 | 1 | -35*
O=C(O)C1C2CCC(O2)C1C(=O)Nc1ccc(Cl)cc1F (configuration not stated) | -13% | -7 | -14 | 1 | 0 | 13
Cn1cc([N+](=O)[O-])cc1-c1nc2ccccc2n1C | -21% | 5 | -3 | 3 | 0 | -34*
c1ccc(CNCCC(Cc2ccccc2)c2ccco2)cc1 (configuration not stated) | 7% | 2 | -6 | 19 | 1 | -2
O=c1[nH]nc(SCc2ccccc2)n1C1CC2C=CC1C2 (configuration not stated) | -9% | 2 | -3 | 12 | 3 | -32*
CCNC(=S)Nc1ccc(NC(=O)c2ccccc2O)cc1 | -9% | -1 | 0 | 1 | -1 | 29
CSc1cccc(N2CC(C(=O)Nc3ccccc3N3CCCC3)CC2=O)c1 (configuration not stated) | -16% | -8 | -8 | 1 | -1 | -32*
CCOc1ccccc1NC(=O)c1nc(S(=O)(=O)Cc2cccc(C)c2)ncc1Cl | -3% | -7 | -5 | 2 | 1 | -31*!
O=C(CCCCCn1c(=O)[nH]c2ccccc2c1=O)N1CCN(c2cccc(C(F)(F)F)c2)CC1 | 1% | 7 | -1 | 1 | 0 | 8
COc1ccc(NC(=O)CCCn2nc(C)c3c(C)n(-c4ccccc4)nc3c2=O)cc1OC | -13% | 1 | -2 | 0 | 0 | -53*
CC1CCc2c(sc3nnn(CCCCOc4ccc(Cl)cc4)c(=O)c23)C1 (configuration not stated) | -22% | 3 | 0 | 1 | 1 | 1
O=C(COc1ccccc1F)OCc1cc(=O)n2nc(C3CC3)sc2n1 | -5% | 25 | -6 | 1 | 0 | 14
CCCN(C(=O)c1coc(=O)c2ccccc12)c1ccccc1C | -27% | 1 | 0 | 1 | -1 | 1
N#CCC(=O)Nc1ccc(C(=O)NCC2(N3CCOCC3)CCCCC2)cc1 | -17% | 0 | . | 8 | 0 | -18
Clc1c(CSc2nc3ccccc3o2)nc2ccccn12 | -6% | -3 | -8 | 1 | -1 | -39*
SMILES | USP1-UAF1 inh | TRHR PAM | D1 potentiator | D1 ag | TRHR agonist | D1 antagonist
CCCc1cc(NCCOCCO)n2c(nc3ccccc32)c1C#N | -2% | . | . | . | . | .
COc1ccccc1-n1cnc2cc(NCc3cccs3)ccc21 | -20% | -4 | 2 | -1 | 0 | -19
O=C(N/N=C/c1ccccn1)c1ccccc1 | -16% | 21 | -2 | 2 | 0 | -18
CCOc1ccc(C(=O)/C=C/c2cc(OC)c(OC)c(OC)c2)cc1 | -16% | 3 | -3 | 1 | -1 | -49*
Cc1cc(C)cc(Oc2nc3c(C)cccn3c(=O)c2/C=C(\C#N)c2nc3ccccc3s2)c1 | -20% | 54* | -8 | 9 | 0 | -12
CCN1CCN(c2ncc3c(n2)CCN(Cc2ccc(OC(C)C)cc2)C3)CC1 | -10% | -2 | -1 | 1 | 0 | -40*
COc1ccccc1NC(=O)CN(c1ccccc1C)S(C)(=O)=O | -3% | -2 | -10 | 3 | 0 | 3
Cc1cc2c(OCC(O)CNC3CCCCC3)cccc2[nH]1 (configuration not stated) | -24% | 5 | 0 | 3 | 0 | -8
Cc1ccc2nc(SCc3nnc(-c4cccs4)o3)[nH]c2c1 | -3% | -2 | -1 | 1 | -1 | -37*
CC(C)(C)c1ccc(OCC(=O)Nc2c(C(=O)c3ccc(F)cc3)oc3ccccc23)cc1 | -17% | -1 | 8 | 1 | -1 | 0
COc1ccc(CNC(=O)Cc2c(C)c3c(cc(C)c4c(C)c(C)oc43)oc2=O)cc1 | -6% | 5 | -1 | 0 | 0 | -1
CC(C)(O)CC[C@@H](O)[C@](C)(O)C1CC[C@@]2(O)C3=CC(=O)[C@]4(O)C[C@@H](O)[C@@H](O)C[C@]4(C)C3CC[C@]12C (some centres not stated) | -18% | 0 | 6 | 1 | 0 | -33*
O=S(=O)(c1ccccc1)N(CC(O)COc1ccccc1)c1ccccc1 (configuration not stated) | ? | 17 | -9 | 3 | 1 | -31*
CCNc1ccc(C(=O)OCC(=O)NCc2ccccc2Cl)cc1[N+](=O)[O-] | -13% | 5 | -1 | 2 | 0 | -88*
O=C(NCc1cccc(Cl)c1)c1ccc(NC(=O)N2CC3CCCN3c3ccccc32)cc1 (configuration not stated) | -18% | -3 | -1 | 2 | 1 | -11
Cc1cccc(N2CCN(CCCNc3ncnc4onc(-c5ccc(F)cc5)c34)CC2C)c1 (configuration not stated) | -12% | 6 | 2 | 0 | -1 | 6
CCCNC(=O)CN1C(=O)c2cccnc2Sc2ccccc21 | 2% | -4 | -4 | 0 | 0 | -19
Cc1cccc(NC(=O)c2ccc(N(Cc3ccccc3)S(C)(=O)=O)cc2)c1 | -17% | 0 | 0 | 7 | 0 | 0
O=C(Nc1ccc(Cl)c(Cl)c1)N1CCC(c2ccccc2)C1 (configuration not stated) | -7% | -6 | -6 | 12 | 0 | -43*
